Reference: PubChem BioAssay
Where “and” joins values, the source holds several entries; their conditions need not be identical. Identical values can stand only once. A structure can be active in one record and inactive in another. Calls of active or inactive are those of the source.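 How the source made its calls, unless noted: active means inhibition at or above 50% relative to wild type and mutant plate controls; inactive means inhibition below 50%.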

Legend:
[1] = inhibitors of TNFa-induced NFkB p65 translocation, primary screen, imaging, HUVEC, MLSMR starter and 10KST1 sets (AID 438;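 active means inhibition above 20% together with a positive visual image hit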;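 further: compound added about 3h40 before a 20 min TNFalpha stimulation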;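 on inhibition: signal is the nuclear over cytoplasmic p65 intensity ratio per well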); conditions: HUVEC TNFa-induced p65 nuclear translocation; cell count: measured here: nuclei count (cytotoxicity indicator), at 2.08 µM unless noted; inhibition: at 2 µM, stronger effect = higher value unless noted
[2] = inhibitors of mutant huntingtin aggregation, primary screen, imaging, exon1htt(103Q)mCFP cells, high-content imaging (AID 483;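 active means visual image review flags a hit and inhibition of aggregation exceeds 20%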;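 further: compound exposure lasted 3 days before fixation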;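 on nuclei count: percent of the per-plate median nuclei count of sample wells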); conditions: exon1htt(103Q)mCFP cell line, aggregate imaging, at 2 µM; inhibition of aggregation: stronger effect = higher value; nuclei count: measured here: cell count, toxicity
[3] = inhibitors of E-selectin induction by TNFa, primary screen, imaging, HUVEC, immunofluorescence, MLSMR starter and 10KST1 sets (AID 487;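 active means visually confirmed hit in the image check and inhibition above 20%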;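 on inhibition: signal is fraction of cell area covered by stained E-selectin grains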;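 on nuclei count: 100% = median nuclei count of all wells on the same plate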); conditions: HUVEC TNFalpha-induced E-selectin immunofluorescence imaging, at 2 µM; inhibition: stronger effect = higher value; nuclei count: measured here: cell number, toxicity
[4] = DUSP6 inhibitors restoring Erk phosphorylation by chemical complementation, primary imaging in DUSP6-transfected HeLa (AID 609;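 active means compounds giving at least 50% inhibition in the cell-based MKP-3 phosphatase rescue imaging test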;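 on inhibition: phospho-Erk level distribution per well compared with pooled transfected vehicle control wells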); conditions: HeLa MKP-3 transfected, phospho-Erk imaging KS statistic, at 10 µM
[5] = molecular target: Dual specificity protein phosphatase 6 (Homo sapiens) (UniProt Q16828); assay: as above; conditions: HeLa MKP-3 transfected, phospho-Erk imaging KS statistic, at 10 µM, stronger effect = higher value
Sequence of Dual specificity protein phosphatase 6 (Homo sapiens) (Q16828 whole entry, looked up): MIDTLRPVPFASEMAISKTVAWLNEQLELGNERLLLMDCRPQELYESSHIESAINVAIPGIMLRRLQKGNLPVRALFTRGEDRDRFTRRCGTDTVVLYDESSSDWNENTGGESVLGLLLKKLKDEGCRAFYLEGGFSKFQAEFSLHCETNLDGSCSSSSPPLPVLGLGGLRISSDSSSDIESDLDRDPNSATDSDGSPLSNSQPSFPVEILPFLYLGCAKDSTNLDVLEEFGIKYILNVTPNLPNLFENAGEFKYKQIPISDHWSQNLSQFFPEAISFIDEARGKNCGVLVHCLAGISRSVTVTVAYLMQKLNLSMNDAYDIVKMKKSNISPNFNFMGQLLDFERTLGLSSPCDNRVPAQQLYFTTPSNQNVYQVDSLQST

[6] = molecular target: Voltage-gated potassium channel subunit beta-2 (Rattus norvegicus) (UniProt P62483); assay: KvBeta enzyme negative modulators, primary screen, biochemical, NADPH fluorescence (AID 622;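 active means fluorescence slope higher than the sample average by over 3 SD, cut at about -0.22 in these data, passing the limit was not always enough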;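 further: slope of raw intensity against log time taken from 70 to 1610 s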); conditions: recombinant KvBeta, 4-cyanobenzaldehyde reduction, at 10 µM, stronger effect = higher value
Sequence of Voltage-gated potassium channel subunit beta-2 (Rattus norvegicus) (P62483 whole entry, looked up): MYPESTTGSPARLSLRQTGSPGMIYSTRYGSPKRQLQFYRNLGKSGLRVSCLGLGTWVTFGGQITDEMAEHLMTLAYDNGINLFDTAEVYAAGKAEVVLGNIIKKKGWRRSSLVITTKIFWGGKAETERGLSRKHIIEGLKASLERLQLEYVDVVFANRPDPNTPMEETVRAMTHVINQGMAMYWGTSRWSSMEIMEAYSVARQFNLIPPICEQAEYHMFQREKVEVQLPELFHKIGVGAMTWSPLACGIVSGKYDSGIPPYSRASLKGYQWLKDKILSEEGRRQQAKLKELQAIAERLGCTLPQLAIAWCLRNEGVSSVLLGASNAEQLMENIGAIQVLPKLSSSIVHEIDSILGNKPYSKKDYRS

[7] = molecular target: Voltage-gated potassium channel subunit beta-2 (Rattus norvegicus) (UniProt P62483); assay: KvBeta positive modulators, primary screen, biochemical, NADPH fluorescence (AID 623;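 active means NADPH fluorescence slope more negative than the mean of all samples by about 3 SD, 99.7% confidence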;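 further: fluorescence intensity change per second fitted from 20 to 320 s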); conditions: Recombinant KvBeta, NADPH fluorescence decrease slope, 10 min; at 10 µM; stronger effect = lower value
[8] = molecular target: Alpha-2C adrenergic receptor (Homo sapiens) (UniProt P18825); assay: modulators of alpha2C/GIRK thallium flux, primary screen, cell-based, HEK293 alpha2C/GIRK1/2 (AID 624;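 active means fluorescence slope after compound addition differing from the mean of all screened samples at 99.7% confidence, in either direction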;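 further: slope of fluorescence ratio to pre-addition baseline per second over 15 to 24 s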); conditions: thallium flux BTC fluorescence, at 10 µM, actives lie on both sides
Sequence of Alpha-2C adrenergic receptor (Homo sapiens) (P18825 whole entry, looked up): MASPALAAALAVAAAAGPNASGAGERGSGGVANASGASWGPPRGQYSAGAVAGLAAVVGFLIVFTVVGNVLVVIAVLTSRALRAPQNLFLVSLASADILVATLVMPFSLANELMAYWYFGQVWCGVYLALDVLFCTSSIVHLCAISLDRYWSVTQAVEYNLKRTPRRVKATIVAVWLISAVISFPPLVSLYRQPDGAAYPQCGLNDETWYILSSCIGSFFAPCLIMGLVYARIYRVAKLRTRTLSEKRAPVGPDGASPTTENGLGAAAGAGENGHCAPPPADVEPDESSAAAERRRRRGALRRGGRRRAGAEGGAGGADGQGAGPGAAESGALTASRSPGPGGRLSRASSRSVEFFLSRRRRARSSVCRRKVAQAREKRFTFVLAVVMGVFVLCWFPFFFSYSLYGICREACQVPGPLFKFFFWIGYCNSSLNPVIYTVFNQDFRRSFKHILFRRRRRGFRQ

[9] = molecular target: Muscarinic acetylcholine receptor M4 (Homo sapiens) (UniProt P08173); assay: compounds altering M4/GIRK thallium flux, either direction, primary screen, M4 allosteric agonist project, cell-based, HEK293 M4/GIRK, BTC-AM (AID 625;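 active means fluorescence slope after compound addition differing from the mean of all tested samples at 99.7% confidence, mostly higher but some lower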;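 further: thallium influx through GIRK channels coupled to M4 in HEK293 cells with BTC-AM dye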); conditions: at 10 µM, actives lie on both sides
Sequence of Muscarinic acetylcholine receptor M4 (Homo sapiens) (P08173 whole entry, looked up): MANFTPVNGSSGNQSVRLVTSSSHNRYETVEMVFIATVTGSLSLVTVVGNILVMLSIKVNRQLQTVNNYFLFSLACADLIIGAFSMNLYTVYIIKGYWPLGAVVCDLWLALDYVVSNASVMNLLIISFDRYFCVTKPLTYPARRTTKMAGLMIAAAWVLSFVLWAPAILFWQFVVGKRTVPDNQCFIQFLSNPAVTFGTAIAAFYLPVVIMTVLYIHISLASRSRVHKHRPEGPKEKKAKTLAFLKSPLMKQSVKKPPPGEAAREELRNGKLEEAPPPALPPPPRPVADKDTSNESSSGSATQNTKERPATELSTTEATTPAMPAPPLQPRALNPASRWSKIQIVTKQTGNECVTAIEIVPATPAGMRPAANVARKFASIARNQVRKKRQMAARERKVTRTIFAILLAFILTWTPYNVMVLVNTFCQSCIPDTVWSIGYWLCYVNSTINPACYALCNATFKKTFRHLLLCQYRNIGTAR

[10] = inhibitors of larval lipid processing in zebrafish, primary screen, whole organism, PED6 fluorescence, gall bladder and intestine (AID 686;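 active means a full or partial loss of lipid-probe fluorescence in the fish gall bladder, intestine or both, judged by eye; inactive means no fluorescence loss, or compound toxic to the fish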;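 further: larvae 5 to 7 days old with five fish per well; signal comes from phospholipase A2 cleavage of quenched PED6 carried via bile; overnight exposure to compound and PED6 before scoring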); conditions: Zebrafish larvae PED6 lipid processing, fluorescence scoring
[11] = inhibitors of Chlamydomonas gravitaxis, primary screen, whole organism, Chlamydomonas reinhardtii, WT vs cilia-less mutant, absorbance, 96-well (AID 463189); conditions: OD600 absorbance, 2 days, at 10 µM, stronger effect = higher value;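 further: 0% = wild type cc124 cells in DMSO and 100% = ciliumless bld1 mutant cells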
[12] = inhibitors of Sendai virus-induced IRF3 signaling, primary screen, TLR/RLR signaling modifier project, cell-based, Sendai virus stimulus, luciferase, 10K MLSCN set (AID 602276;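 active means inhibition at or above 50% at 10 µM; inactive means inhibition below 50%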;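 further: firefly luciferase from ISG56 promoter only with Renilla not read in this screen; 0% = Sendai virus plus DMSO and 100% = medium plus DMSO without virus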); conditions: HEK293 RL24 IRF3 luciferase reporter, at 10 µM, stronger effect = higher value
[13] = inhibitors of poly I:C-induced TLR3 signaling, primary screen, cell-based, poly I:C stimulus, luciferase, 10K MLSCN set (AID 602277;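 active means inhibition of the reporter signal at or above 50%; inactive means inhibition below 50%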); conditions: HEK293-TLR3 RL24 IRF3 luciferase reporter, at 10 µM, stronger effect = higher value
[14] = measured here: cell density z-score
[15] = measured here: nuclear c-Myc green intensity z-score
[16] = measured here: nuclear pErk red intensity z-score, stronger effect = higher value

SMILES | cell count [1] | inhibition [1] | inhibition of aggregation [2] | nuclei count [2] | inhibition [3] | nuclei count [3] | z-score [4, 14] | z-score [4, 15] | z-score [4, 16] | inhibition [5] | fluorescence slope [6] | NADPH fluorescence slope [7] | slope [8] | fluorescence slope [9] | outcome [10] | inhibition [11] | inhibition [12] | inhibition [13]
CC1=C(C(=O)OC(C)C)[C@]2(C(=O)N(CC(N)=O)c3ccccc32)C(C#N)=C(N)O1 | 568 | -7.6% (inactive) | -10.5% (inactive) | 87.4% | -47.2% (inactive) | 126% | 1.04 | -0.385 | -1.8 | -0.624% (inactive) | -0.435 (inactive) | -5.8e-05 (inactive) | 0.00458 (inactive) | 0.00529 (inactive) | inactive | 1.76% (inactive) | 15.6% (inactive) | 21.9% (inactive)
CC(CCc1ccccc1)NC(C)C(O)c1ccc(O)cc1 (stereo not drawn) | 697 | 2% (inactive) | 19.5% (inactive) | 96.6% | -54.5% (inactive) | 119% | -0.115 | -1.79 | -1.46 | 10.2% (inactive) | -0.468 (inactive) | 4.8e-05 (inactive) | 0.00919 (inactive) | – | inactive | 8.38% (inactive) and -4.76% (inactive) | -11.1% (inactive) | 12% (inactive)
CC(C)[C@@]1(NC(=O)[C@@H]2C[C@@H]3c4cccc5[nH]cc(c45)C[C@H]3N(C)C2)O[C@@]2(O)[C@@H]3CCCN3C(=O)[C@H](Cc3ccccc3)N2C1=O | 640 | 11.1% (inactive) | 20.4% (inactive) | 90.4% | -79.8% (inactive) | 113% | -0.842 | -0.876 | 1.64 | -0.828% (inactive) | -0.47 (inactive) | -3.7e-05 (inactive) | 0.00471 (inactive) | – | – | -5.54% (inactive) and 15.7% (inactive) | 3.2% (inactive) | 36.1% (inactive)
O=C(O)CCCc1ccc(N(CCCl)CCCl)cc1 | 498 | -7.2% (inactive) | 4.2% (inactive) | 94.5% | -70% (inactive) | 127% | 0.122 | -0.24 | -0.885 | 12.4% (inactive) | -0.493 (inactive) | -0.000123 (inactive) | 0.00534 (inactive) | – | – | 5.31% (inactive) and 14% (inactive) | -6.04% (inactive) | -10.8% (inactive)
Cc1c2ccncc2c(C)c2c1[nH]c1ccccc12 | 493 | -11.8% (inactive) | -178% (inactive) | 27.6% | -23% (inactive) | 100% | -0.124 | 0.964 | -1.2 | 38.9% (inactive) | -0.464 (inactive) | -5.8e-09 (inactive) | 0.0129 (active) | – | – | 11% (inactive) and 108% (active) | 12.8% (inactive) | 91.8% (active)
